# Reference: PubChem BioAssay (EPA / NIEHS)
# Records with an inconclusive call do not appear. Calls of active or inactive are those of the source. Rule for the calls: active = hit-call score of the fitted dose curve at least 0.9, where 1 is the maximum; inconclusive = response in the unintended direction; inactive = score below 0.9.
# Experiments:
# [1] = target: human Peroxisome Proliferator-activated Receptor alpha (PPARa), PPARA (gene 5465) (UniProt Q07869); experiment: NVS_NR_hPPARa: NovaScreen (NVS) Nuclear Receptor Binding Assay for human Peroxisome Proliferator-activated Receptor alpha (PPARa) (AID 2283359);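 note: activity means loss of TR-FRET signal versus DMSO baseline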
# Procedure, shortened: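 Loss of TR-FRET binding signal relative to DMSO was measured 1 h after chemical addition to extracted receptor protein. Chemicals were first tested in duplicate at 25 uM, and actives were followed up in concentration series.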
# PGR (gene 5241) = PGR (gene 5241) (UniProt P06401); experiment: NVS_NR_hPR: NovaScreen (NVS) Nuclear Receptor Binding Assay for human Progestron Receptor (PR) (AID 2283360);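 note: active means loss of bound radioligand signal versus DMSO baseline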
# Procedure, shortened: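 T47D lysate; tritiated or iodinated radioligand; scintillation count at 18 h. DMSO = negative control/baseline. Primary: 25 uM, duplicate. Secondary: concentration series for actives.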
# [2] = target: rat Androgen Receptor (AR), Ar (gene 24208) (UniProt P15207); experiment: NVS_NR_rAR: NovaScreen (NVS) Nuclear Receptor Binding Assay for rat Androgen Receptor (AR) (AID 2283366)
# Protocol: NVS_NR_rAR is a biochemical, single-readout assay that uses extracted gene-proteins from Testosterone pre-treated rat prostate in a tissue-based cell-free assay. Measurements were taken 18 hours after chemical dosing in a 96-well plate.NVS_NR_rAR is one of one assay component(s) measured or calculated from the NVS_NR_rAR assay. It is designed to make measurements of radioligand binding, a form of binding reporter, as detected with scintillation counting signals by Filter-based radiodetection technology.Data from the assay component NVS_NR_rAR was analyzed into 1 assay endpoint. This assay endpoint, NVS_NR_rAR, was analyzed in the positive analysis fitting direction relative to DMSO as the negative control and baseline of activity. Using a type of binding reporter, loss-of-signal activity can be used to understand changes in the binding as they relate to the gene Ar. Furthermore, this assay endpoint can be referred to as a primary readout, because the performed assay has only produced 1 assay endpoint. To generalize the intended target to other relatable targets, this assay endpoint is annotated to the nuclear receptor intended target family, where the subfamily is steroidal.
# Binding assays used specific radioligands (tritiated, iodinated) with non-radioactive competitive displacement ligands in agonist or antagonist protocols (as indicated) and various reference compounds and inhibitors to titrate specific binding to receptors and transporters. Most enzyme assays (CYPs, kinases, phosphatases, proteases, HDACs) used recombinant protein and specific substrates (fluorescence mostly, some colorimetric and radioactive) and inhibitors, followed by a biochemical separation of substrate and product. All assays for the biochemical HTS were initially run in duplicate at a single concentration (10 uM for CYP450 assays and 25 uM for all others). […] Each assay was run with positive and negative controls, and concurrent controls on every plate. The follow-up (secondary) screen tested active chemical-pairs in concentration series, as well as a few additional assays not tested in the primary screen, some selected negative inactives, and several cases re-run in the concentration series for confirmatory purposes.
# [3] = test system: guinea pig Dopamine Transporter (DAT), gene 100714898; experiment: NVS_TR_gDAT: NovaScreen (NVS) Transporter Assay for guinea pig Dopamine Transporter (DAT) (AID 2283369);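 note: active compounds lower bound radioligand signal relative to DMSO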
# Procedure, shortened: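 Scintillation counts of filter-retained radioligand report binding to guinea pig striatal membranes after 2 h. Activity scored as signal loss relative to DMSO, first at 25 uM in duplicate, then in concentration series to 50 uM.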
# [4] = target: Nuclear receptor subfamily 1 group I member 2 (Homo sapiens) (UniProt O75469); experiment: NVS_NR_hPXR: NovaScreen (NVS) Nuclear Receptor Binding Assay for human Pregnane X Receptor (PXR) (AID 2283365);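 note: a drop in FRET signal versus DMSO baseline means the compound binds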
# Procedure, shortened: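 Human PXR protein, cell-free; compound added, incubated 2 h, TR-FRET read. Signal decrease vs DMSO = binding. Screened 25 uM duplicate, actives re-run as dilution series.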
# [5] = target: guinea pig Sigma Receptor, Non-selective Binding, SIGMAR1 (gene 100135589) (UniProt Q60492); experiment: NVS_OR_gSIGMA_NonSelective: NovaScreen (NVS) Nuclear Receptor Binding Assay for guinea pig Sigma Receptor, Non-selective Binding (AID 2283367)
# Procedure, shortened: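 Guinea pig brain membrane sigma sites were labelled with a radioligand, and bound radioactivity was counted after filtration 1 h post-dose. Compounds were screened at 25 uM in duplicate, then retested as concentration series when active.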
# [6] = target: human Adenosine Transporter (Adot), SLC29A1 (gene 2030) (UniProt Q99808); experiment: NVS_TR_hAdoT: NovaScreen (NVS) Transporter Assay for human Adenosine Transporter (Adot) (AID 2283368)
# Procedure, shortened: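 Binding displacement on U937 extracted protein, read 1 h post-dose by filtration and scintillation counting. Primary duplicate test at 25 uM, then singleton concentration series with 50 uM top; DMSO baseline.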
# [7] = target: Retinoic acid receptor alpha (Homo sapiens) (UniProt P10276); experiment: NVS_NR_hRARa_Agonist: NovaScreen (NVS) Nuclear Receptor Binding Assay for human Retinoic Acid Alpha Receptor Agonism (RAR) (AID 2283361)
# Procedure, shortened: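 Agonist-mode TR-FRET binding format using extracted protein, measured at 2 h post-dosing. Initial duplicate single-point screen at 25 uM preceded concentration series for actives; activity was normalized to DMSO baseline.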
# [8] = target: human Thyroid Receptor Alpha (TRa), THRA (gene 7067) (UniProt P10827); experiment: NVS_NR_hTRa_Antagonist: NovaScreen (NVS) Nuclear Receptor Binding Assay for human Thyroid Receptor Alpha Antagonism (TRa) (AID 2283362)
# Procedure, shortened: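 Extracted protein, cell-free; 1 h incubation after dosing; AlphaLISA chemiluminescence binding readout. DMSO = baseline/neg ctrl; signal loss = activity. Primary: duplicate, 25 uM; secondary: conc. series on actives.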
# Sequence of human Adenosine Transporter (Adot), SLC29A1 (gene 2030) (Q99808 whole entry, looked up): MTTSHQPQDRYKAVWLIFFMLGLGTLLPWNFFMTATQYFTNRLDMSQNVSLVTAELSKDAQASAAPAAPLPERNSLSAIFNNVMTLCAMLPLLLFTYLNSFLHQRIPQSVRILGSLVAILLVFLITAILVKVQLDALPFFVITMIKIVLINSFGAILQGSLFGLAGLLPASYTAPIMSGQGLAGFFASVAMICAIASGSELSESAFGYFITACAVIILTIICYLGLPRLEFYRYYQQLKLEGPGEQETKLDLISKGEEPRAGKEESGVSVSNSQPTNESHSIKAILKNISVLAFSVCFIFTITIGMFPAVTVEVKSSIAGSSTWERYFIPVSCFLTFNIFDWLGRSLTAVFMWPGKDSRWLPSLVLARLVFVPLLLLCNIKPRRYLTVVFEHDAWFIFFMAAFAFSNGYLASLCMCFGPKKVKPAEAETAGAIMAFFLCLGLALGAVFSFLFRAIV
# Sequence of human Thyroid Receptor Alpha (TRa), THRA (gene 7067) (P10827 whole entry, looked up): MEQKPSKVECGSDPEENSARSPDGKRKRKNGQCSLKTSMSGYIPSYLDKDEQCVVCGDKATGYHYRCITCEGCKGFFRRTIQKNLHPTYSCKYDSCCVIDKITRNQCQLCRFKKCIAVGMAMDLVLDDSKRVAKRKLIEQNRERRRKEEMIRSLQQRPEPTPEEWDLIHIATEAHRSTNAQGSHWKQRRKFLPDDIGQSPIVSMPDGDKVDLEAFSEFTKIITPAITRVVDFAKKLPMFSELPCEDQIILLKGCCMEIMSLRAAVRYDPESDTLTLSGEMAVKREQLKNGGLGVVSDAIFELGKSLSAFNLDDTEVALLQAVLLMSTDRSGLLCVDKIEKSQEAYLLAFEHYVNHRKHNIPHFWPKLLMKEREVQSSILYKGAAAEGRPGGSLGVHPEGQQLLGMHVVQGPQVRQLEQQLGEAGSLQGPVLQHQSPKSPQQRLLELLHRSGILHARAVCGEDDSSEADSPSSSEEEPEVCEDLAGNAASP
# Sequence of PGR (gene 5241) (P06401 whole entry, looked up): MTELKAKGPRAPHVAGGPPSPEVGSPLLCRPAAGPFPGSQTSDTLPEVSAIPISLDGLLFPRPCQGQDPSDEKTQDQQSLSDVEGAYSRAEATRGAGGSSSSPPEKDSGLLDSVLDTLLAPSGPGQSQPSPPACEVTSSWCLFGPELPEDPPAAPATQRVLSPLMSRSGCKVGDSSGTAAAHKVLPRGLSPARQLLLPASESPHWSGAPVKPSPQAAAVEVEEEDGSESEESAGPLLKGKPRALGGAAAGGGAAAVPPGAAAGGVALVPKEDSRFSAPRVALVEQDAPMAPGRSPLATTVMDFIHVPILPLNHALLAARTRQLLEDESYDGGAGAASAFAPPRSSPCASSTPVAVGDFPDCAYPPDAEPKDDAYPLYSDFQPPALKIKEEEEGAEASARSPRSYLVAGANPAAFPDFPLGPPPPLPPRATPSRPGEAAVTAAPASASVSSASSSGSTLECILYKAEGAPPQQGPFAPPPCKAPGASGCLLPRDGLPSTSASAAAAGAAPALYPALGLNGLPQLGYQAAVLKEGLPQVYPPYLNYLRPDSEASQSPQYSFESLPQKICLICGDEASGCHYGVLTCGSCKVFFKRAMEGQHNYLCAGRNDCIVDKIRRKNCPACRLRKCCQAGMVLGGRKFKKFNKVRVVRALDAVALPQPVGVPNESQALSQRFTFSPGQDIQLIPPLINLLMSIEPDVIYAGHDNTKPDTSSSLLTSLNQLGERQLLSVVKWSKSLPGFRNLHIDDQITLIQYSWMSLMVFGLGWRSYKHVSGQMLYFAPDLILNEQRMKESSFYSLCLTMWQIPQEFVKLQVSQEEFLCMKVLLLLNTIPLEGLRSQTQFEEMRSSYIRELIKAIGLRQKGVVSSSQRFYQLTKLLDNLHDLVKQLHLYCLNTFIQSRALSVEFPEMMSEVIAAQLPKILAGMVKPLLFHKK
# Sequence of Nuclear receptor subfamily 1 group I member 2 (Homo sapiens) (O75469 whole entry, looked up): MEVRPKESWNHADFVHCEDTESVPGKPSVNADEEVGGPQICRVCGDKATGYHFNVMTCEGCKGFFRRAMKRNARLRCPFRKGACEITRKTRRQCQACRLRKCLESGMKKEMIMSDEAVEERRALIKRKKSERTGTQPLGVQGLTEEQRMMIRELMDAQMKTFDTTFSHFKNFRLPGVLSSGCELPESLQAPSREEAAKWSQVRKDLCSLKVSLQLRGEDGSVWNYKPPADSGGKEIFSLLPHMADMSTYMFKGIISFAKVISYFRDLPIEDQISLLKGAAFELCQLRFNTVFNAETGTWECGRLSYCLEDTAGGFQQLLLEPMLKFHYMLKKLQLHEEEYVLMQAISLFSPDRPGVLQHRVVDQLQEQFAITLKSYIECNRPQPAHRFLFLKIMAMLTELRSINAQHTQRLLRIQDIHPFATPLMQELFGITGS
# Sequence of rat Androgen Receptor (AR), Ar (gene 24208) (P15207 whole entry, looked up): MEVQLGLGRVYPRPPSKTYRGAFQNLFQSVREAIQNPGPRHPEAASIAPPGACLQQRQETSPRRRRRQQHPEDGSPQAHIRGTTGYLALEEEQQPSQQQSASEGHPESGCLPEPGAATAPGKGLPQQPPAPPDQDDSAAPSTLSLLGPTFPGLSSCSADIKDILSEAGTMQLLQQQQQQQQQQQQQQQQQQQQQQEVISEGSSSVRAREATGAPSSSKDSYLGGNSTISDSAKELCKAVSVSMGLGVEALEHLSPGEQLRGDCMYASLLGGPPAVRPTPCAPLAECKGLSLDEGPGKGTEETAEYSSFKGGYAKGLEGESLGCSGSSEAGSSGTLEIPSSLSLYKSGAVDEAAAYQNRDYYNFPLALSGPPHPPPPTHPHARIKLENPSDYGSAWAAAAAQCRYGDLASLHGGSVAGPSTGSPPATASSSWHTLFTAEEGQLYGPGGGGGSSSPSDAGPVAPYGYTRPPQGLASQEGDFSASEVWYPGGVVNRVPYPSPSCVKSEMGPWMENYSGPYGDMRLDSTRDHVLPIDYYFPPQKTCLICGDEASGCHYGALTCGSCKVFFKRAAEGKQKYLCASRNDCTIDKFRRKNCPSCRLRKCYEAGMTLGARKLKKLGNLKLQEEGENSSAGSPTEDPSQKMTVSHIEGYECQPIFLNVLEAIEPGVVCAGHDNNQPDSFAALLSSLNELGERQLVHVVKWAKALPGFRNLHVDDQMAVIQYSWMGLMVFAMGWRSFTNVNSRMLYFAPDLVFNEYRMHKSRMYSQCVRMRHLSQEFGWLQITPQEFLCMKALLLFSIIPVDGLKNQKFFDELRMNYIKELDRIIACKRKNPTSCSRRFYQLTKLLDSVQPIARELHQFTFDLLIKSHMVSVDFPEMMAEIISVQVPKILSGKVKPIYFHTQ
# Sequence of guinea pig Sigma Receptor, Non-selective Binding, SIGMAR1 (gene 100135589) (Q60492 whole entry, looked up): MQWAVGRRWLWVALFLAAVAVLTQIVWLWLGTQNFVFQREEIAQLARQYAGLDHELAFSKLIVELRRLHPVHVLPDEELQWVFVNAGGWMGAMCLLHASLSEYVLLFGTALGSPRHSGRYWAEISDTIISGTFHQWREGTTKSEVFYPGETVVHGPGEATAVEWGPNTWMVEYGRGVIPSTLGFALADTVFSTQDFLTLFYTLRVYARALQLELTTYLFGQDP
# Sequence of Retinoic acid receptor alpha (Homo sapiens) (P10276 whole entry, looked up): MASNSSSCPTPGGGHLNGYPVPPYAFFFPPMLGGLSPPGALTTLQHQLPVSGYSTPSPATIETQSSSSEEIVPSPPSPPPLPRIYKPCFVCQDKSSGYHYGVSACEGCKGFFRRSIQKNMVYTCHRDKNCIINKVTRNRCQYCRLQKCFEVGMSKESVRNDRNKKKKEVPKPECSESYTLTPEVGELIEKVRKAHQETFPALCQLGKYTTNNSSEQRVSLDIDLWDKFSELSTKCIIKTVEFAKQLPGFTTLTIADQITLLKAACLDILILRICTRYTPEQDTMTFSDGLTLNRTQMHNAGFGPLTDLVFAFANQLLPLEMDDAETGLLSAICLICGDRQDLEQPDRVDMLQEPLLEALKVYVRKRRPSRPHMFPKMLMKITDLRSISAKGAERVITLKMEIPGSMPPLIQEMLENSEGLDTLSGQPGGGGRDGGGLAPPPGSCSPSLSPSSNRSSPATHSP
# Sequence of human Peroxisome Proliferator-activated Receptor alpha (PPARa), PPARA (gene 5465) (Q07869 whole entry, looked up): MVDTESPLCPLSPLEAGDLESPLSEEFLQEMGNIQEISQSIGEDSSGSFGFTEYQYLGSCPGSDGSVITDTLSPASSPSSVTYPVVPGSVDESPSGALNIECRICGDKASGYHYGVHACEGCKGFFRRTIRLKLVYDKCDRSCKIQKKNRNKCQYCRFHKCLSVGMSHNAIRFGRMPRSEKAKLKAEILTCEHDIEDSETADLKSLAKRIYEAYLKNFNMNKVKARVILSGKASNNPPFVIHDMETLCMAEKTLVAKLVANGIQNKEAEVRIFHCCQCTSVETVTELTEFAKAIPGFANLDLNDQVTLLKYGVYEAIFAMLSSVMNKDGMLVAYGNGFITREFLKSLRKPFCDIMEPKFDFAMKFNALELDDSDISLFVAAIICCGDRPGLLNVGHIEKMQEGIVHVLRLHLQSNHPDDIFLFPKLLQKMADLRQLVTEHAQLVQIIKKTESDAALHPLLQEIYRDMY
structure (smiles),measurement,setting,value
CCCCCCCCCC(=O)O,outcome,[1],inactive
Cc1cc(F)ccc1-c1cc(N2CC[C@@H](O)[C@H]2CO)ncc1N(C)C(=O)C(C)(C)c1cc(C(F)(F)F)cc(C(F)(F)F)c1,AC50,PGR (gene 5241),0.401 µM (active)
same,outcome,[2],inactive
same,AC50,[3],8.3 µM (active)
CCCCCCCC[Si](OCC)(OCC)OCC,outcome,[4],inactive
Cc1occc1C(=O)Nc1ccc(C(=O)N2CCC(F)(F)/C(=C\C(=O)N3CCC(N4CCCCC4)CC3)c3ccccc32)cc1,AC50,[5],2.93 µM (active)
same,AC50,[6],8.75 µM (active)
same,AC50,[3],7.8 µM (active)
c1ccc(C[n+]2cccc3ccccc32)cc1,AC50,[5],8.14 µM (active)
same,AC50,[3],10.1 µM (active)
CCN(CC)C(=O)c1cc(S(=O)(=O)Cc2ccccc2)c(N2CCC(c3ccccc3)CC2)cc1N(CC)CCN(C)C,outcome,[7],inactive
same,AC50,[4],15.4 µM (active)
same,AC50,[5],6.21 µM (active)
same,AC50,[3],6.53 µM (active)
c1ccc2ccccc2c1,outcome,[7],inactive
COc1ccc2cc(S(=O)(=O)N[C@H](CC(=O)N[C@H](Cc3ccc(CN4[C@H](C)CCC[C@@H]4C)cc3)C(=O)N(C)C(C)C)c3ccc4c(c3)OCO4)ccc2c1,AC50,[5],1.74 µM (active)
same,AC50,[6],9.24 µM (active)
same,AC50,[3],13.9 µM (active)
Cc1ccc2oc(CN(Cc3ccccc3)C(=O)Nc3c(F)cc(F)cc3F)c(-c3ccc(Cl)cc3)c2c1,AC50,[6],1.1 µM (active)
same,outcome,[3],inactive
CCOC(=O)O[C@H](C)OC(=O)c1ccc2c(c1)cc(C(=O)NC1CCN(C(C)C)CC1)n2Cc1cc(-c2ccc(Cl)s2)on1,AC50,[5],0.226 µM (active)
same,AC50,[3],13.8 µM (active)
CCCCCCCCN(C)CCCCCCCC,outcome,PGR (gene 5241),inactive
same,AC50,[5],0.212 µM (active)
Oc1ccccc1,outcome,[4],inactive
COc1cccc([C@H](O)C2CCN(CCc3ccc(F)cc3)CC2)c1OC,AC50,[5],0.29 µM (active)
same,AC50,[3],19.9 µM (active)
O=C1c2ccccc2C(=O)N1CCc1noc(-c2ccc(CN3CCCCCC3)s2)n1,AC50,[5],6.76 µM (active)
same,AC50,[6],21.1 µM (active)
same,AC50,[3],13.9 µM (active)
O=c1[nH]sc2ccccc12,AC50,[6],17.2 µM (active)
same,AC50,[3],40.5 µM (active)
O=C1CCC(C2CCCCC2)CC1,outcome,[8],inactive
same,outcome,[4],inactive
same,AC50,[5],25 µM (active)
CCO[Si](CCCNC(N)=O)(OCC)OCC,outcome,[7],inactive
Oc1ccc2ccccc2c1,AC50,[3],21.3 µM (active)
CCCOC(=O)c1cc(O)c(O)c(O)c1,AC50,[3],25 µM (active)
CCN(Cc1cccnc1)C(=O)c1cccc(Cl)c1[C@]1(C)C(=O)N(Cc2ccc(OC)cc2OC)c2ccc(Cl)cc21,AC50,PGR (gene 5241),9.73 µM (active)
same,AC50,[6],1.55 µM (active)
Clc1ccccc1C(c1ccccc1)(c1ccccc1)n1ccnc1,outcome,[4],inactive
Cc1oc2c(NC(=O)c3c(Cl)cccc3Cl)cccc2c1C(C)(C)O,AC50,[6],25 µM (active)
O=C(OCCCCCCOC(=O)c1ccccc1)c1ccccc1,outcome,[7],inactive
CC1(C)NC(=O)N(c2ccc([N+](=O)[O-])c(C(F)(F)F)c2)C1=O,AC50,PGR (gene 5241),15.7 µM (active)
same,outcome,[4],inactive
COc1cc(C(=O)NC2CCN(C)CC2)ccc1Nc1ncc2c(n1)N(C1CCCC1)CC(F)(F)C(=O)N2C,AC50,[5],9.05 µM (active)
same,AC50,[6],1.27 µM (active)
same,AC50,[3],13.8 µM (active)
NC(=O)c1nc(-c2cccc(-c3cc(F)ccc3OCC(F)(F)C(F)(F)F)c2)n[nH]1,outcome,[4],inactive
CN(C)C(=O)C1(N2CCCCC2)CCN(CC[C@@]2(c3ccc(Cl)c(Cl)c3)CN(C(=O)c3ccccc3)CCO2)CC1,outcome,PGR (gene 5241),inactive
same,AC50,[5],6 µM (active)
same,AC50,[3],6.54 µM (active)
CCCCCc1ccc(N)cc1,AC50,[3],25 µM (active)
O=c1c(-c2ccc(O)cc2)coc2cc(O)cc(O)c12,outcome,[7],inactive
same,outcome,[4],inactive
same,outcome,[2],inactive
CCCCCCCCCCCC[N+](C)(C)C,AC50,[5],0.123 µM (active)
same,outcome,[6],inactive
same,AC50,[3],25 µM (active)
